Source: the supplement of paper PMC4466140

Key:
Experiment in all cases: SPOT peptide array binding signal intensity (averaged, normalized) (arbitrary units (background-subtracted, floor 0; scale differs between SH3 domains)); higher = stronger binding of the SH3 domain to the peptide
[1] = target: AgAbp1
Method in brief: (§1)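 E. coli BL21(DE3) was used to express GST-fused SH3 domains from four yeast species, which were then purified on glutathione Sepharose. These were incubated at 10 μg/ml in TBS-based blocking buffer overnight at 4°C on cellulose membranes carrying synthetic 15-mer peptides, in which cysteines were replaced by serines. Binding signal is the replicate average of normalized, background-subtracted spot intensity, in arbitrary units that differ between domains.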

[2] = target: AgBbc1
Method in brief: as §1

[3] = target: AgBem1-D1
Method in brief: as §1

[4] = target: AgBzz1-D1
Method in brief: as §1

[5] = target: AgBzz1-D2
Method in brief: as §1

[6] = target: AgCyk3
Method in brief: as §1

[7] = target: AgFus1
Method in brief: as §1

[8] = target: AgHof1
Method in brief: as §1

[9] = target: AgHse1
Method in brief: as §1

[10] = target: AgLsb1
Method in brief: as §1

[11] = target: AgLsb4
Method in brief: as §1

[12] = target: AgMyo5
Method in brief: as §1

[13] = target: AgNbp2
Method in brief: as §1

[14] = target: AgRvs167
Method in brief: as §1

[15] = target: AgSho1
Method in brief: as §1

[16] = target: AgSla1-D1-D2
Method in brief: as §1

[17] = target: AgSla1-D3
Method in brief: as §1

[18] = target: CaAbp1-D1
Method in brief: as §1

[19] = target: CaAbp1-D2
Method in brief: as §1

[20] = target: CaBbc1
Method in brief: as §1

[21] = target: CaBem1-D1
Method in brief: as §1

[22] = target: CaBzz1-D1
Method in brief: as §1

[23] = target: CaBzz1-D2
Method in brief: as §1

[24] = target: CaCyk3
Method in brief: as §1

[25] = target: CaFus1
Method in brief: as §1

[26] = target: CaHof1
Method in brief: as §1

[27] = target: CaHse1
Method in brief: as §1

[28] = target: CaLsb1
Method in brief: as §1

[29] = target: CaLsb4
Method in brief: as §1

[30] = target: CaMyo5
Method in brief: as §1

Binder: VGFRLALKFPSRITG
- SPOT peptide array binding signal intensity [1]: 156
- SPOT peptide array binding signal intensity [2]: 89.2
- SPOT peptide array binding signal intensity [3]: 596
- SPOT peptide array binding signal intensity [4]: 231
- SPOT peptide array binding signal intensity [5]: 180
- SPOT peptide array binding signal intensity [6]: 107
- SPOT peptide array binding signal intensity [7]: 3790
- SPOT peptide array binding signal intensity [8]: 137
- SPOT peptide array binding signal intensity [9]: 3050
- SPOT peptide array binding signal intensity [10]: 17.2
- SPOT peptide array binding signal intensity [11]: 1990
- SPOT peptide array binding signal intensity [12]: 9.5
- SPOT peptide array binding signal intensity [13]: 1370
- SPOT peptide array binding signal intensity [14]: 55.5
- SPOT peptide array binding signal intensity [15]: 2510
- SPOT peptide array binding signal intensity [16]: 505
- SPOT peptide array binding signal intensity [17]: 31
- SPOT peptide array binding signal intensity [18]: 766
- SPOT peptide array binding signal intensity [19]: 1210
- SPOT peptide array binding signal intensity [20]: 179
- SPOT peptide array binding signal intensity [21]: 147
- SPOT peptide array binding signal intensity [22]: 976
- SPOT peptide array binding signal intensity [23]: 473
- SPOT peptide array binding signal intensity [24]: 118
- SPOT peptide array binding signal intensity [25]: 5990
- SPOT peptide array binding signal intensity [26]: 13.8
- SPOT peptide array binding signal intensity [27]: 966
- SPOT peptide array binding signal intensity [28]: 25
- SPOT peptide array binding signal intensity [29]: 716
- SPOT peptide array binding signal intensity [30]: 105
